Bioassay records: PubChem BioAssay, National Center for Advancing Translational Sciences (NCATS)
An excerpt weighted towards active compounds, which were near 2.4% of everything screened.
Cruzain inh noDet – cruzain (T. cruzi) inhibition without detergent | P25779 | purified cruzain, Z-FR-AMC fluorescence, no detergent | 2.3% of 200,000 active | Potency, µM, without a hit: max response, negative = inhibition, hits mostly inhibitors;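 note: plate controls were enzyme without inhibitor for no effect and buffer without enzyme for full effect; nearly all actives have a fitted effect of over 40% in size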
Target sequence (P25779 123-467 limits assumed): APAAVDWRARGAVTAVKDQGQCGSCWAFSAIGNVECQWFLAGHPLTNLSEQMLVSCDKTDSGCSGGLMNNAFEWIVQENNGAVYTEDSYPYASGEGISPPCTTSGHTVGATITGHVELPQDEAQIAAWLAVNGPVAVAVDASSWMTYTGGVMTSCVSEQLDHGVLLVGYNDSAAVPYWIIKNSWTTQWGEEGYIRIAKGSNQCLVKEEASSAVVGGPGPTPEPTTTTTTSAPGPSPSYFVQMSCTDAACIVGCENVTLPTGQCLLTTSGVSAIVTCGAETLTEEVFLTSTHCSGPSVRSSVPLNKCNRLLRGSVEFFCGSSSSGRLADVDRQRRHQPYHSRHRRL
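Detergent-free condition (0.00005% Triton X-100) in acetate buffer pH 5.5 with DTT. 1.5 nM enzyme and compound were pre-mixed 15 min, then 2 uM Z-FR-AMC substrate added; reaction progress from fluorescence change between first and third reads (60 s).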
Cruzain inh Det – cruzain (T. cruzi) inhibition with detergent; P25779; purified cruzain, Z-FR-AMC fluorescence, 0.01% Triton; Potency, µM, for the others: max response, negative = inhibition, actives largely listed as inhibitors; 0.43% of 200,000 active; AID 1478;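 note: plate controls were neutral wells for no effect and buffer without enzyme for full effect; nearly all actives have a fitted effect of over 40% in size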
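Detergent-containing run (0.01% Triton X-100) in acetate buffer pH 5.5 with 5 mM DTT: enzyme at 1.5 nM final, 15 min compound preincubation at room temperature, then 2 uM Z-FR-AMC substrate. Activity taken as 60 s fluorescence increase at 360/450 nm.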
* = called active by the depositor; ? = inconclusive; ! = repeats disagree. Calls come from the whole dose curve; as a rule, active = well fitted curve in the direction sought with a large enough effect; inconclusive = small, poorly fitted or top-dose-only effect, or another doubt; inactive = no such curve, though single readings can be large; an effect the other way counts as inactive or inconclusive. Potency is the fitted concentration of half-maximal effect.

SMILES | Cruzain inh noDet | Cruzain inh Det
Cc1cccc(NCc2nnc3n2CCCCC3)c1C | 4% | 2%
COc1ccc(Cn2c(O)c(C=Nc3ccc(OC)cc3)c3ccccc3c2=O)cc1 | 13µM* | -3%
CCc1ccc(C(=O)c2cn(Cc3ccccc3)c3cc(OC)c(OC)cc3c2=O)cc1 | ? | -11%
CCCCOc1ccc(-c2nonc2NC(=O)c2ccco2)cc1 | 2% | -7%
O=C(CSc1nc2ccccc2c(=O)n1Cc1ccco1)NCc1ccco1 | -27% | -6%
OC(Cc1ccccc1)(Cc1ccccc1)c1ccccc1 | 8% | 4%
COc1c(Cl)cc(C(=O)N(Cc2ccc(C)o2)C2CCS(=O)(=O)C2)cc1Cl (stereo unspecified) | -20% | -6%
Cc1nc(Nc2cccc(C(F)(F)F)c2)nc2c1C(=O)CC(C)C2 (stereo unspecified) | 16µM* | 5%
CCOc1ccc2nc(NC(=O)CS(=O)(=O)c3ccc(C)cc3)sc2c1 | ? | -8%
O=C(Nc1nc(=O)c2ccccc2s1)c1ccc(Cl)cc1 | 10µM* | -2%
Nc1nnc(CC(=O)N/N=C/c2ccc(-c3ccccc3Cl)o2)s1 | -15% | -16%
Cc1ccc(S(=O)(=O)N(CC(=O)Nc2ccc(Cl)c([N+](=O)[O-])c2)C2CCCCC2)cc1 | 13µM* | -6%
O=C(Cn1cc(S(=O)(=O)N2CCN(c3ccccc3F)CC2)c2ccccc2c1=O)Nc1ccc(F)cc1Cl | ? | -1%
CC1=C(c2ccc(C)cc2)S(=O)(=O)N(Cc2ccc(C(=O)Nc3ccc(C)c(F)c3)cc2)C1=O | 20µM* | -2%
O=C(Nc1nnc(CCS(=O)(=O)c2ccc(Br)cc2)s1)c1ccc([N+](=O)[O-])cc1 | 5µM* | 5%
CCN(CCCNC(=O)c1cc2cc3ccc(OC)cc3nc2s1)c1ccccc1 | 32µM* | 20µM*
CCOCCSc1nc2c(c(-c3cccs3)c1C#N)CC/C2=C/c1cccs1 | 16µM* | -5%
Cc1cc(-c2ccc(C)c(S(=O)(=O)NCc3cccs3)c2)on1 | -1% | -3%
CCN(CC)C(=O)CN(C#N)c1nc(OC)nc(N(C)C)n1 | -16% | -1%
CCc1ccc(NC(=O)Cn2c(=O)n(CCC(=O)NCCc3ccc(Cl)cc3)c(=O)c3ccccc32)cc1 | 7% | -2%
CCOc1ccc(CCNC(=O)c2c3c(nc4ccccc24)C(=O)N(C2CCCCC2)C3)cc1 | ? | -3%
O=[N+]([O-])c1cc2c(c(CSc3nnc(Nc4ccccc4)s3)c1)OCOC2 | ? | -1%
COc1cc(/C=C(\C#N)c2nc3ccccc3[nH]2)cc(Cl)c1OCc1ccccc1Cl | 10µM* | 0%
COc1ccc(Nc2oc(COc3ccccc3F)nc2C#N)cc1 | 25µM* | -21%
CCCCC1CCC(C(=O)N2CC(=O)Nc3ccc(C)cc3C2c2ccc(F)cc2)CC1 (stereo unspecified) | -21% | -3%
SMILES | Cruzain inh noDet | Cruzain inh Det
CCC1(CCSC(=N)N)C(=O)NC(=O)NC1=O | 1% | 4%
Cc1ccc(OCC(=O)Nc2ccc(N3CCCC3)cc2)cc1C | 2.5µM* | ?
Cc1ccc(C2CC(c3cccs3)=NN2C(=O)c2ccc(Br)o2)cc1 (stereo unspecified) | 7.9µM* | -9%
O=S(=O)(NCCO)c1cc[c]([Sb])cc1 | -7% | 1%
Cc1cccc(-c2nc3c4ccccc4nc(NCc4ccc(Cl)cc4)n3n2)c1 | -15% | -1%
CN(C)c1ccc(Nc2nc3ccccc3n3nnnc23)cc1 | 16µM* | -8%
Cc1cccc(C(=O)Nc2sc3c(c2C(=O)N2CCCCC2)CCC(C)C3)c1 (stereo unspecified) | -18% | -2%
Cc1ccc(Cc2cnc(NC(=O)/C(C#N)=C/c3ccc(-c4ccc([N+](=O)[O-])cc4)o3)s2)cc1 | 2.5µM* | 1%
O=C(O)c1c2c(c(O)c3c1CN(C1CCCCC1)CO3)OCN(C1CCCCC1)C2 | 5% | 3%
IC(I)I | -2% | 0%
C[C@@]12C[C@H](O)C3[C@H](CCC4=CC(=O)CC[C@]43C)[C@H]1CC[C@@H]2c1csc(-c2ccccc2)n1 (stereo partly specified) | -7% | 2%
Cn1nccc1C(=O)Nc1ccn(C23CC4CC(CC(C4)C2)C3)n1 | -7% | -5%
Cc1cc(N=Cc2c(O)n(-c3cccc(Cl)c3)c(=O)c3ccccc23)no1 | -4% | -4%
Cc1c(C(=O)NCc2ccc3c(c2)OCO3)oc2ccc(S(=O)(=O)N3CCCC3)cc12 | 16µM* | -1%
COc1ccc(C2C(C(=O)Nc3cccnc3)=C(C)Nc3nc(SCc4ccccc4)nn32)cc1 (stereo unspecified) | 9% | 2%
CCOc1ccc2noc3c2c1C(=O)c1ccccc1-3 | -22% | -2%
